# Measurements as given in PubChem BioAssay (NCATS).
# Records with an inconclusive call do not appear. Unmarked numbers belong to inactive results. Calls of active or inactive are those of the source. Calls follow the shape of the dose curve; as a rule, active = well fitted cell-killing curve with a large enough effect; inconclusive = small, poorly fitted or top-dose-only effect, or effect the other way; inactive = no such curve, though single readings can be large or run the other way.
# Key:
# [1] = Quantitative High-Throughput drug screen in 47 multiple myeloma cell lines against the NCATS MIPE library collection: L363_DSMZ cell viability assay (AID 1918984); details: L363 myeloma viability, CellTiter-Glo ATP luminescence, 48 h; viability (% of control): at 45.8 µM (top of the series); also: nearly all actives have a fitted effect of over 40% in size; also: potency is read from the fitted curve at half-maximal effect
# Summary of the method: (§1)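 Plated at 500 cells per well, myeloma lines received MIPE 4.0 compounds by pin tool. Following 48 h culture at 37 °C, CellTiter-Glo luminescence gave viability relative to DMSO and media-only controls.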
# [2] = Quantitative High-Throughput drug screen in 47 multiple myeloma cell lines against the NCATS MIPE library collection: OPM1_PLB cell viability assay (AID 1918989); also: nearly all actives have a fitted effect of over 40% in size; also: potency is read from the fitted curve at half-maximal effect
# Summary of the method: as §1
# [3] = Quantitative High-Throughput drug screen in 47 multiple myeloma cell lines against the NCATS MIPE library collection: SKMM1_PLB cell viability assay (AID 1919863); details: SKMM1 myeloma viability, CellTiter-Glo ATP, 48 h; viability: stronger effect = lower value; also: nearly all actives have a fitted effect of over 35% in size; also: potency is read from the fitted curve at half-maximal effect
# Summary of the method: as §1
# [4] = Quantitative High-Throughput drug screen in 47 multiple myeloma cell lines against the NCATS MIPE library collection: UTMC2_PLB cell viability assay (AID 1919868); details: CellTiter-Glo ATP luminescence, 48 h; viability (% of DMSO control): at 45.8 µM (top of the series); also: nearly all actives have a fitted effect of over 55% in size; also: potency is read from the fitted curve at half-maximal effect
# Summary of the method: as §1
# [5] = Quantitative High-Throughput drug screen in 47 multiple myeloma cell lines against the NCATS MIPE library collection: RPMI8226_ATCC cell viability assay (AID 1919871); also: nearly all actives have a fitted effect of over 30% in size; also: potency is read from the fitted curve at half-maximal effect
# Summary of the method: as §1
# [6] = Quantitative High-Throughput drug screen in 47 multiple myeloma cell lines against the NCATS MIPE library collection: OPM2_DSMZ cell viability assay (AID 1919872); also: nearly all actives have a fitted effect of over 30% in size
# Summary of the method: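 We plated 500 myeloma cells per well, pinned in MIPE 4.0 compounds, and incubated for 48 hours at 37C. ATP was then quantified with CellTiter-Glo, with DMSO and media-only wells defining 100% and 0%.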
# [7] = Quantitative High-Throughput drug screen in 47 multiple myeloma cell lines against the NCATS MIPE library collection: KMS28BM_JCRB cell viability assay (AID 1919874); also: nearly all actives have a fitted effect of over 35% in size; also: potency is read from the fitted curve at half-maximal effect
# Summary of the method: as §1
# [8] = Quantitative High-Throughput drug screen in 47 multiple myeloma cell lines against the NCATS MIPE library collection: OCIMY5_PLB cell viability assay (AID 1918988); also: nearly all actives have a fitted effect of over 65% in size; also: potency is read from the fitted curve at half-maximal effect
# Summary of the method: as §1
# [9] = Quantitative High-Throughput drug screen in 47 multiple myeloma cell lines against the NCATS MIPE library collection: XG6_PLB cell viability assay (AID 1919865); also: nearly all actives have a fitted effect of over 40% in size; also: potency is read from the fitted curve at half-maximal effect
# Summary of the method: as §1
# [10] = Quantitative High-Throughput drug screen in 47 multiple myeloma cell lines against the NCATS MIPE library collection: XG1_PLB cell viability assay (AID 1919866); also: nearly all actives have a fitted effect of over 35% in size; also: potency is read from the fitted curve at half-maximal effect
# Summary of the method: as §1
# [11] = Quantitative High-Throughput drug screen in 47 multiple myeloma cell lines against the NCATS MIPE library collection: PE2_PLB cell viability assay (AID 1919869); also: nearly all actives have a fitted effect of over 35% in size; also: potency is read from the fitted curve at half-maximal effect
# Summary of the method: as §1
# [12] = Quantitative High-Throughput drug screen in 47 multiple myeloma cell lines against the NCATS MIPE library collection: PCM6_Riken cell viability assay (AID 1919870); also: nearly all actives have a fitted effect of over 30% in size; also: potency is read from the fitted curve at half-maximal effect
# Summary of the method: as §1
# [13] = Quantitative High-Throughput drug screen in 47 multiple myeloma cell lines against the NCATS MIPE library collection: KMS11_JCRBsus cell viability assay (AID 1919873); also: nearly all actives have a fitted effect of over 50% in size; also: potency is read from the fitted curve at half-maximal effect
# Summary of the method: as §1
# [14] = Quantitative High-Throughput drug screen in 47 multiple myeloma cell lines against the NCATS MIPE library collection: VP6_DJ cell viability assay (AID 1919867); also: potency is read from the fitted curve at half-maximal effect; nearly all actives have a fitted effect of over 40% in size
# Summary of the method: as §1
# [15] = Quantitative High-Throughput drug screen in 47 multiple myeloma cell lines against the NCATS MIPE library collection: U266_ATCC cell viability assay (AID 1919864); also: nearly all actives have a fitted effect of over 35% in size; also: potency is read from the fitted curve at half-maximal effect
# Summary of the method: as §1
smiles,measurement,setting,value
CNC(=O)[C@H](CC1=CN=C2C=CCC=C12)NC(=O)[C@@H](CC(=O)NO)CC(C)C,Potency,[1],0.059 µM (active)
same,Potency,[2],inactive
same,viability,[3],109%
same,Potency,[4],18.7 µM (active)
same,Potency,[5],inactive
same,Potency,[6],inactive
same,Potency,[7],5.9 µM (active)
COc1ccc(-c2nc3ccc(C4=NNC(=O)CC4C)cc3[nH]2)cc1 (configuration not stated),Potency,[1],inactive
same,Potency,[8],inactive
same,viability,[3],101%
same,Potency,[9],inactive
same,Potency,[10],inactive
same,Potency,[11],inactive
same,Potency,[12],inactive
same,Potency,[6],inactive
same,Potency,[13],inactive
Cc1ccc(NC(=O)c2cccc(N(C)C)c2)cc1NC(=O)c1ccc(O)cc1,Potency,[1],inactive
same,Potency,[8],1.32 µM (active)
same,Potency,[2],23.5 µM (active)
same,Potency,[10],0.0469 µM (active)
same,Potency,[14],0.469 µM (active)
same,Potency,[4],0.332 µM (active)
same,Potency,[11],18.7 µM (active)
same,Potency,[12],0.418 µM (active)
same,Potency,[5],inactive
same,Potency,[7],5.26 µM (active)
O=C1C(c2c(O)[nH]c3ccccc23)=Nc2ccccc21,Potency,[1],inactive
same,Potency,[8],1.32 µM (active)
same,Potency,[2],inactive
same,Potency,[15],1.66 µM (active)
same,Potency,[9],0.296 µM (active)
same,Potency,[10],0.418 µM (active)
same,Potency,[4],inactive
same,Potency,[11],1.66 µM (active)
same,Potency,[6],inactive
same,Potency,[13],inactive
same,Potency,[7],inactive
FC(F)(F)c1ccc(C=Cc2nc(COc3ccc(CCCCn4ccnn4)cc3)co2)cc1,Potency,[1],0.001 µM (active)
same,Potency,[8],0.0166 µM (active)
same,Potency,[2],0.187 µM (active)
same,Potency,[4],0.0833 µM (active)
same,Potency,[12],0.0118 µM (active)
same,Potency,[13],0.0235 µM (active)
OC1CCC(Nc2ncc3nc(Nc4c(F)cc(F)cc4F)n([C@@H]4CCOC4)c3n2)CC1 (some centres not stated),Potency,[1],5.26 µM (active)
same,Potency,[2],20.9 µM (active)
same,Potency,[3],18.7 µM (active)
same,Potency,[9],9.35 µM (active)
same,Potency,[10],13.2 µM (active)
same,Potency,[14],11.8 µM (active)
same,Potency,[4],inactive
same,Potency,[5],inactive
same,Potency,[7],inactive
NC(=O)c1nnn(Cc2cc(Cl)c(C(=O)c3ccc(Cl)cc3)c(Cl)c2)c1N,Potency,[1],inactive
same,Potency,[8],26.4 µM (active)
same,Potency,[15],16.6 µM (active)
same,Potency,[9],18.7 µM (active)
same,Potency,[10],20.9 µM (active)
same,Potency,[14],20.9 µM (active)
same,Potency,[11],23.5 µM (active)
same,Potency,[5],14.8 µM (active)
same,Potency,[13],16.6 µM (active)
COc1ccc2c(c1)c(C1=C(c3c[nH]c4ccccc34)C(=O)NC1=O)cn2CCCN(C)C,Potency,[1],13.2 µM (active)
same,Potency,[8],37.2 µM (active)
same,Potency,[2],23.5 µM (active)
same,Potency,[15],26.4 µM (active)
same,Potency,[14],20.9 µM (active)
same,Potency,[12],23.5 µM (active)
same,Potency,[13],23.5 µM (active)
COc1ccc2ccc(=O)oc2c1CC=C(C)C,Potency,[1],10.5 µM (active)
same,Potency,[8],8.33 µM (active)
same,Potency,[2],inactive
same,Potency,[15],13.2 µM (active)
same,Potency,[11],inactive
same,Potency,[12],inactive
Cn1c(=O)c(-c2c(Cl)cccc2Cl)cc2cnc(Nc3cccc(C(=O)O)c3)nc21,Potency,[1],0.59 µM (active)
same,Potency,[8],13.2 µM (active)
same,Potency,[3],2.09 µM (active)
same,Potency,[15],inactive
same,Potency,[9],0.187 µM (active)
same,Potency,[10],0.296 µM (active)
same,Potency,[14],0.235 µM (active)
same,viability (% of DMSO control),[4],127% (active)
same,Potency,[11],inactive
same,Potency,[12],0.0469 µM (active)
same,Potency,[5],inactive
same,Potency,[13],inactive
same,Potency,[7],inactive
CNC(=O)c1cc(Oc2ccc(NC(=O)Nc3ccc(Cl)c(C(F)(F)F)c3)c(F)c2)ccn1,Potency,[1],6.62 µM (active)
same,Potency,[2],inactive
same,Potency,[3],20.9 µM (active)
same,Potency,[9],0.935 µM (active)
same,Potency,[10],2.64 µM (active)
same,Potency,[14],2.96 µM (active)
same,Potency,[4],3.72 µM (active)
same,Potency,[11],3.32 µM (active)
same,Potency,[13],14.8 µM (active)
CCC(=O)OCC(=O)[C@@]1(OC(=O)CC)[C@@H](C)C[C@@H]2[C@H]3CCC4=CC(=O)C=C[C@]4(C)[C@@]3(F)[C@@H](O)C[C@@]21C,Potency,[1],1.05 µM (active)
same,Potency,[2],14.8 µM (active)
same,viability,[3],97.1%
same,Potency,[15],inactive
same,Potency,[9],11.8 µM (active)
same,Potency,[14],11.8 µM (active)
same,Potency,[12],7.43 µM (active)
same,Potency,[5],0.418 µM (active)
same,Potency,[13],0.0526 µM (active)
C[C@@H]1CCO[C@H]2Cn3cc(C(=O)NCc4ccc(F)cc4F)c(=O)c(O)c3C(=O)N12,viability (% of control),[1],92.8% (active)
same,Potency,[8],20.9 µM (active)
same,Potency,[3],26.4 µM (active)
same,Potency,[10],26.4 µM (active)
same,Potency,[12],23.5 µM (active)
same,Potency,[6],inactive
same,Potency,[13],18.7 µM (active)
same,Potency,[7],16.6 µM (active)
CO[C@H]1/C=C\O[C@@]2(C)Oc3c(C)c(O)c4c(O)c(c5c(nc6cc(C)ccn65)c4c3C2=O)NC(=O)C(C)=CC=C[C@H](C)[C@H](O)[C@@H](C)[C@@H](O)[C@@H](C)[C@H](OC(C)=O)[C@H]1C,Potency,[1],20.9 µM (active)
same,Potency,[8],16.6 µM (active)
same,Potency,[9],inactive
same,Potency,[10],inactive
same,Potency,[6],inactive
same,Potency,[13],inactive
same,Potency,[7],inactive
O=C(O)CCC=CCC[C@@H]1[C@H](N2CCCCC2)[C@@H](O)C[C@@H]1OCc1ccc(-c2ccccc2)cc1,Potency,[1],inactive
same,Potency,[8],inactive
same,viability,[3],114%
same,Potency,[15],inactive
same,Potency,[9],inactive
same,Potency,[10],inactive
same,Potency,[4],inactive
same,Potency,[11],inactive
same,Potency,[5],inactive
same,Potency,[6],inactive
same,Potency,[13],inactive
CCCCOCCOc1nc(-c2ccc(C(=O)O)c(F)c2)sc1C,Potency,[1],inactive
same,Potency,[8],14.8 µM (active)
same,viability,[3],118%
same,Potency,[5],10.5 µM (active)
same,Potency,[6],inactive
same,Potency,[7],inactive
